{"source": "the supplement of paper PMC12632987", "binders": {"B1": {"name": "LC3A_28_691 (protein)", "chain": "SAIDETIARIRAQAEAALAAGEEALLEVTVPATATQEDIDRLIATIREAVERLAGVGKVYIVVDVESGVAQENITRLADALDELEAEYPNVTVVIALDED"}, "B2": {"name": "LC3A_28_654 (protein)", "chain": "EEVEKELKEALKEAEEAKKKKEPAVITIKVSGKVNEEELKKILETLEKIAELLKDIKGSAIIIDLDKDVKEEFKNKLIDKAEELEKKYPNVTVIIALEER"}, "B3": {"name": "LC3A_3_1762 (protein)", "chain": "MEAFIEAAAKELKEAGASEELIEKASRALRLLLERGLEETAKEFVKVLLELLKKSEELALDLAEDVLTLLETSTLSPEELAKAVRSEMNAALSEAEIEEL"}, "B4": {"name": "LC3A_28_950 (protein)", "chain": "MSIEENIEKALKEAKEAKEKNEPVVITLVLEDDPSEEAVEALIEAMEEIAELLKDIKGTTIIVDVSSKVKQEHIDAIADKGEEIEKKYPNINVIIALDED"}, "B5": {"name": "LC3A_102_127 (protein)", "chain": "EVEKLKKELLEKVKKEVEKLLEKDKSLSEEEKKKILELAEKLAEAKLENAEIEIQHGFVDIYLEDKAIELQEELEKIDKELAKKINEIIEKGVEEFRKKL"}, "B6": {"name": "LC3A_free_46_2348 (protein)", "chain": "YKAEILIDLLAKDKETLEKAVKEIVEEAKKIAEKYNLELEIKVKIEKLEDGSYYAEIEITLKGETEEDLQKAVNELINKIEEIAKKYGVAAIISYEIIKE"}, "B7": {"name": "LC3A_28_708 (protein)", "chain": "NPLEESIKKALEEAKAAAKAGESTVITIKVPGSATEEDIEKLIKALEEIAEITKDLPSTSIIIDVDGGVKQEHIDKIADAAEEIEKKYPNVTVIIALDET"}, "B8": {"name": "LC3A_147_403 (protein)", "chain": "YIVEADIDIITKNAKEEVLAAFEEIVEELKEKGYEVELEVEVEKLDEDTWYINVKIKVETETKEEAEEVADYIEDKIDEIEEKLKDKILASLISIEIIEE"}, "B9": {"name": "LC3A_free_46_2366 (protein)", "chain": "VKAEIDIDFLVETKEKAEELAKELEEEIKKIAEKYGVKVKIEVKIIKNPDGTYSLEIEIELEAENKETLQKAVNEIIDSIDKIAEKFNVSYIISVEIIDE"}, "B10": {"name": "LC3A_28_934 (protein)", "chain": "MTVEERIKKALEEAEKAAKAGEPVVITIKVTSKDTQEEIDKLIKTIKEIAEILKNVKGAAIIVDVDAGVPQERIDKIADTLEEIEKKYPNINAILALDED"}, "B11": {"name": "LC3A_3_1491 (protein)", "chain": "MEELLERMREVLEARGASEEQIEEVLEAVEELLELGYEETVEELIELFEANPDLDPEQIVTAVLITLEVAEEEDLSEEELVERARRIFEDVAEIEALDEE"}, "B12": {"name": "LC3A_3_1490 (protein)", "chain": "REELLERMRAVLEARGASPEQIAEVLEAAERLLELGYEETVETLIELFEANPDLDPLDIVTAVLITLEVAEEEDLSEEELVERAREIFENVREIEALDEN"}, "B13": {"name": "LC3A_28_1022 (protein)", "chain": "SALDEELEALRAEVEAALARGEDVLLEVTIKPTDSLEEVRRKMERVKEIALEASKRGKVDVLIDVEKGVSQEKIDIVMDAAEELEEEDPSVNVIIALEEE"}, "B14": {"name": "LC3A_141_383 (protein)", "chain": "MKKEFEMEATKETADEVFKFMEEVEKETLEMIKESGGKPVKMKVKITATNEKTGEVVEKEEEYIVTEENADLVADGIEIEVLSLLDRVGGKVKVKVTLES"}, "B15": {"name": "LC3A_28_1063 (protein)", "chain": "SKVEAEIKKALAEAKEAVAAGEEALVTITIDDSDSDEDVEKKLKTMEEIAELTKTLPRTTILVDIDSSRKEEISKKVSEVGDKLEKKYPNVTVIIALSEE"}, "B16": {"name": "LC3A_147_431 (protein)", "chain": "YITTVDIDVLTKDAEEEVIKAAKEIEEELKAKGYEVELEIEVEELENGEKYIHIKITVKTETEEEAKEAADYIVDKFEELEEKLKDKILGSIISVEIEEA"}, "B17": {"name": "LC3A_147_511 (protein)", "chain": "YEVEVDVDIITKDAEEEVIEEFKEIAEELKKKGYEVELEIEVEELENGITYIHVKITVKTETEEEAKEVANYILDKIDEIEEKLKDKILGSMISVEIIKK"}, "B18": {"name": "LC3A_free_8_2456 (protein)", "chain": "SSQKLVDTAVKLLEEMEKELTELAKKEGLSRLDILELELEIGSLIAEVISLVDKSPEEILETTKEGLEEIIELAKELGEEVAKLAEEKSKEIIEELEKLI"}, "B19": {"name": "LC3A_28_1295 (protein)", "chain": "SEIEKNLKEALAEAKKAKAEGKQVVITVKVPGDATQEEIELVIKGLEEIAKVLEDVPNQTIIIDVEAGVKQEHIDLLADRAEEIEKKYPNVTVIIALDED"}, "B20": {"name": "LC3A_28_1058 (protein)", "chain": "MSIEEQLEKALEEAKEAVKKGEEALVELKINKDSTEEDVEKVLETMKEIAELTKDLPSVSIVVDVDHENKEEVTKKVSELGDELEKKYPNVTVIIALSEE"}, "B21": {"name": "LC3A_28_1049 (protein)", "chain": "SPIEEELKRALEEAKEAVARGEEALIRLTIGKDATEEDVEKVLETMEEIAELTKSLPRVDIVVDVDSENKEEVTKKIAEKGEELEKKYPNVTVYIALSEE"}, "B22": {"name": "LC3A_28_738 (protein)", "chain": "SAIEKELEKAIKEAKEAAKAKEPKVITITVPGTANEEDIELVIKALEEIAEILKDVKDQAIIIDVDGKLDPELLKKLMDKAEEIEEKYPNVTVIIALDEE"}, "B23": {"name": "LC3A_free_8_2444 (protein)", "chain": "STQKLVDEVTELLDEMEERVEEKAKELGLSELDILDLSLLIGSLIAEIISAVDKSIEEIRKIVEEDMEEIIEEARELSEEIAEIVEETKERILELIDEAE"}, "B24": {"name": "LC3A_28_1082 (protein)", "chain": "SAVDAQIAAALAALRAAKAAGEEALLTLTLTEDATQEDVDRLIAGLEEIAELARDAARVTVVIDLDGKIPQEHIDRIADAAERIEERVPNVTVIIALDEE"}, "B25": {"name": "LC3A_free_39_2223 (protein)", "chain": "SEEEIEKLIKEVAKESGIDYEELKKKIEEIKEVGKLSNEQILEIVKAILEAVKAGADAKEILEEALKLTKELVAAGKSPEEIKEEILELIEDYRNLVPLD"}, "B26": {"name": "LC3A_3_1370 (protein)", "chain": "MEEEKAATLAELKAAGKSEETIAAVEKTLDALIEKGYEEAAKTFMELLKELKDLSDEILLAFAEDVLKAVEEEDLSEEELIKFIKEEATIARNEQEIIEL"}, "B27": {"name": "LC3A_28_1053 (protein)", "chain": "SAIDKQLEAALAEARAAAAAGEEALITLTIPENATEEDVEKVLATIREIAEITKDLPATTIIVDVDNKNQEEVTKKIDEVGEELAKKYPNVTVIIALSEN"}, "B28": {"name": "LC3A_28_1052 (protein)", "chain": "SHIDEQIEKALKEAEEAKAKGEEALIELHIGKDANEEDVEKVLETIEKIAEITKDLPSVTIIVDVDNPNKEEVTKKIDEVGEELAKKYPNVTVIIALSEE"}, "B29": {"name": "LC3A_free_46_2334 (protein)", "chain": "TLVVVEVDVLAPDRATAEAFVADLEARIRARLAEAGIDAEVEVELEEGPDGKTFRVTVKVRLKDPEADPQEVADLVVDAIDESAEEHGLSYIISVEIIEE"}}, "note": "The full ranking holds about 2,300 sequences; the median of “median log2 fold change of GCK-ALFA target abundance (FLAG IP / Myc IP barcode read proportion)” is about 0.095, and the lowest 2% start at about -0.47. This is one part of a sample in which the lowest values are shown more often than they occur."}
{"molecular_target": "MAP1LC3A, Q9H492", "assay": "median log2 fold change of GCK-ALFA target abundance (FLAG IP / Myc IP barcode read proportion) (log2 ratio); each designed protein is fused to an ALFA-tag nanobody in HEK293 cells to bring the named protein to FLAG-tagged glucokinase (GCK); Myc marks an untargeted standard; higher = target protein stabilised (more abundant)", "settings": "target protein: 3xFLAG-MCP-GCK-ALFA reporter; HEK293 landing pad (RPLP)", "how_it_was_run": "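HEK293 landing-pad cells received a recombined binder library fused to the ALFA nanobody and were induced with 2 μg mL^−1 doxycycline, then transfected with a plasmid encoding a FLAG-tagged target and a Myc-tagged standard. Lysates were collected after 48 h for anti-FLAG and anti-Myc immunoprecipitation, and the circular RNA barcodes were reverse transcribed, amplified and sequenced. Target abundance for each binder is the median log2 ratio of FLAG to Myc barcode read proportions. Barcodes had to reach a proportion of at least 10^−7 in both replicates, each binder needed at least 3 barcodes per replicate, a pseudocount of 10^−6 was applied, and the two replicates were pooled.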"}
{"binder": "B1", "median log2 fold change": -0.0472}
{"binder": "B2", "median log2 fold change": 0.153}
{"binder": "B3", "median log2 fold change": 0.226}
{"binder": "B4", "median log2 fold change": 0.204}
{"binder": "B5", "median log2 fold change": -0.519}
{"binder": "B6", "median log2 fold change": -0.204}
{"binder": "B7", "median log2 fold change": 0.0817}
{"binder": "B8", "median log2 fold change": -0.0503}
{"binder": "B9", "median log2 fold change": 0.102}
{"binder": "B10", "median log2 fold change": 0.252}
{"binder": "B11", "median log2 fold change": -0.577}
{"binder": "B12", "median log2 fold change": -0.342}
{"binder": "B13", "median log2 fold change": 0.00506}
{"binder": "B14", "median log2 fold change": 0.328}
{"binder": "B15", "median log2 fold change": 0.0338}
{"binder": "B16", "median log2 fold change": 0.117}
{"binder": "B17", "median log2 fold change": -0.745}
{"binder": "B18", "median log2 fold change": -0.163}
{"binder": "B19", "median log2 fold change": 0.184}
{"binder": "B20", "median log2 fold change": -0.699}
{"binder": "B21", "median log2 fold change": 0.00401}
{"binder": "B22", "median log2 fold change": 0.167}
{"binder": "B23", "median log2 fold change": -0.324}
{"binder": "B24", "median log2 fold change": 0.081}
{"binder": "B25", "median log2 fold change": -0.0674}
{"binder": "B26", "median log2 fold change": 0.233}
{"binder": "B27", "median log2 fold change": -0.454}
{"binder": "B28", "median log2 fold change": -0.553}
{"binder": "B29", "median log2 fold change": 0.0611}
